This is an account of results in PubChem BioAssay AID463190 (Sanford-Burnham Center for Chemical Genomics, 2010).

About 7,300 (2.2%) of roughly 330,000 compounds were called active. The sample holds actives, similar compounds and a random draw of the others, so the mix is not that of the screen.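 The calls were made as follows: active = inhibition of at least 40%; inactive = the rest.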

What is called inhibition is the change of the read-out against control, counted positive when it falls.

This assay in a line: growth inhibitors of tim10-1 mutant yeast, primary screen, luminescence, uHTS (AID 463190).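 Also: mutant grown at 25 °C; 0% = DMSO wells with yeast and 100% = wells holding no yeast.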 To be noted: S. cerevisiae tim10-1 ts strain growth, BacTiter-Glo, 24 h; at 20 µM; hits give high values.
As to `COc1ccc(-n2c(=O)[nH]c3cc(C(=O)NCCc4ccc(OC)c(OC)c4)ccc3c2=O)c(OC)c1`, the inhibition is 7.83% (inactive).
As for `COc1cc([N+](=O)[O-])ccc1NC(=O)COC(=O)CCOc1ccc(C)cc1`, the figure is 50.3% (active).
With `O=C(COC(=O)c1ccc(S(=O)(=O)N2CCc3ccccc3C2)cc1)NC(=O)NCc1ccco1`, the inhibition was 0.504% (inactive).
With `Clc1ccc(Nc2nc(-c3cccs3)cs2)nc1` the figure was 45.1% (active).
As for `Cc1cccc(N(C)C(=O)CN2C(=O)COc3ccc(S(=O)(=O)N4CCCCCC4)cc32)c1`, the figure is 25.2% (inactive); as for `CC(C)C(OC(=O)c1cccs1)C(=O)NC1CCCCC1` (stereo not drawn), 14.5% (inactive); as for `O=C(Nc1c(Cl)cccc1Cl)C1CCC1`, 18.6% (inactive).
As for `COc1ccccc1N1CCN(C(=O)c2ccc(Cl)c(S(=O)(=O)N3CCCC3)c2)CC1`, the figure is 22% (inactive); as for `O=C(c1cc(C(=O)N2CCN(c3ccc(F)cc3)CC2)cc([N+](=O)[O-])c1)N1CCN(c2ccc(F)cc2)CC1`, -17.5% (inactive); as for `O=C(Nc1cccc(Cl)c1)C1CCCN(c2cnccn2)C1` (stereo not drawn), -8.48% (inactive).
On to `CCCCn1c(CCCNC(=O)CC)nc2ccccc21`, for which the inhibition is 0.782% (inactive).
With `Cc1ccccc1Nc1nc(N)nc(COC(=O)CCC(=O)c2ccc(F)cc2)n1` the figure was 15.1% (inactive).
With `CCOC(=O)c1c(CN2CCOCC2)n(-c2ccccc2)c2ccc(O)cc12` the figure was 45% (active); with `O=C(CN1CCN(c2ncc(C(F)(F)F)cc2Cl)CC1)Nc1ccc2c(c1)OCO2`, 28.8% (inactive); with `C(=N\N1CCN(c2ccccn2)CC1)/C1=C(N2CCOCC2)C(=C/c2ccccc2)/CC1`, 34.3% (inactive).
In the case of `COc1cc(/C=C2/C(=O)ON=C2C)ccc1OCc1ccccc1F`, the inhibition was 49% (active).
With `CCN(CC)c1ccc(C(=O)NNC(=O)CCc2nc3ccccc3c(=O)[nH]2)cc1`, the inhibition was 10.1% (inactive).
As for `Cn1c(-c2ccco2)nc2cc3ccccc3cc21`, the inhibition is 33.2% (inactive).
As for `CC(C)c1cc(C(N)=O)c(NC(=O)c2cccc(COc3ccc(Br)cc3)c2)s1`, the figure is 40.9% (active).
With `CCCn1nc(C(=O)NNC(=O)CCOc2ccccc2OCC)c2ccccc2c1=O` the figure was 17.6% (inactive).
Consider `O=C(O)CCCC(=O)N1N=C(c2ccco2)CC1c1ccco1` (stereo not drawn), for which the inhibition was -34.5% (inactive).
On to `COC(=O)CC(=O)N1CCN(c2ccc(Cl)c(Cl)c2)CC1`, for which the inhibition was 5.73% (inactive).
In the case of `COc1cccc(-c2cc3nc4c(c(N5CCC6(CC5)OCCO6)n3n2)CCCC4)c1`, the inhibition is 41.5% (active).
As for `CCOc1ccc(-c2cc(C(=O)N/N=C/c3ccc(O)cc3)c3ccccc3n2)cc1`, the figure is 6.2% (inactive); as for `COc1ccccc1N1CCN(C(=O)c2cc(=O)c3cc(C)ccc3o2)CC1`, 36.5% (inactive); as for `COc1ccc2c(c1)O/C(=C\c1ccccc1O)C2=O`, 18% (inactive).
As for `N/C(=N\OC(=O)c1ccc([N+](=O)[O-])cc1)c1ccccn1`, the inhibition was 37.6% (inactive).
As for `O=c1ccc2c(-c3ccccc3S(=O)(=O)O)c3ccc(O)c(O)c3oc-2c1O`, the inhibition is 38.3% (inactive).
As for `O=C1CCCc2c1[nH]c1ccc(Br)cc21`, the inhibition is 13.5% (inactive).
Consider `COC(=O)c1ccccc1NC(=O)Cc1ccccc1OC`, for which the inhibition is 10.2% (inactive).
As for `O=C(Nc1ccccc1)O/N=C1\CCCCC1c1ccc([N+](=O)[O-])cc1[N+](=O)[O-]` (stereo not drawn), the figure is 24.7% (inactive); as for `CCOC(=O)c1cc(-c2ccccc2C)n(Cc2cc(C)no2)n1`, 9.65% (inactive).
As for `O=C(NC(Nc1nc2ccc([N+](=O)[O-])cc2s1)(C(F)(F)F)C(F)(F)F)c1ccccc1`, the figure is 85.4% (active); as for `O=C1CSC(=S)N1c1ccc(O)cc1`, -38.8% (inactive).
Consider `COc1cc(/C=C2/C(=O)ON=C2C)ccc1OCc1cccc(F)c1`, for which the inhibition is 9.41% (inactive).
With `CC(=O)c1ccc(Cc2ncc(C(F)(F)F)cc2Cl)s1`, the inhibition is 3.28% (inactive).
In the case of `COc1ccc(-c2c(C#Cc3ccccc3)c3ccccc3n2C)cc1`, the inhibition was 14.3% (inactive).
As for `COc1ccccc1N1CC(C(=O)Nc2ccc(S(=O)(=O)N3CCOCC3)cc2)CC1=O` (stereo not drawn), the figure is 4.85% (inactive).
With `C=Cn1c(C(=O)O)ccc1-c1ccc(OC)cc1` the figure was 4.85% (inactive); with `CCOc1ccc(CN2CCN(Cc3ccon3)CC2CCO)cc1` (stereo not drawn), 9.62% (inactive).
With `O=C(O)CSCc1ccc(C(=O)O)o1` the figure was 3.55% (inactive); with `CCc1ccc2oc(-c3ccc(N)cc3)nc2c1`, 41.3% (active); with `Clc1ccc(Cl)c(Oc2ccc(Oc3nc(Cl)ccc3Cl)cc2)n1`, 9.8% (inactive).
On to `CC(C)(C)c1ccc(C(=O)NCc2ccco2)cc1`, for which the inhibition is 15.4% (inactive).
With `CCCCN1C(=S)NC[C@@H]1C(C)CC` (stereo partly drawn) the figure was 20.5% (inactive); with `CCn1c(COc2c(C)cccc2C)nnc1SCc1nc2ccccc2c(=O)[nH]1`, 40.2% (active).
As to `NC(=O)NC(CC(=O)NNC(=O)c1ccccn1)c1ccc(Cl)cc1` (stereo not drawn), the inhibition was 8.52% (inactive).
As for `CC(C)N(C(=O)CN1CCN(S(=O)(=O)c2ccc(Br)s2)CC1)C(C)C`, the figure is 16.4% (inactive).
As for `O=S(=O)(NC1CCCCC1N1CCN(c2ccccc2F)CC1)c1ccccc1` (stereo not drawn), the inhibition was 21.7% (inactive).
With `O=C(CSC(=S)N1CCOCC1)c1ccccc1` the figure was 5.05% (inactive); with `C/C=C/C=C/C(=O)OCC(=O)Nc1ccc(Cl)cc1`, 15.8% (inactive); with `Cc1ccc(-c2csc(NC(=O)C3=COCCO3)n2)cc1C`, 40.5% (active).
As for `Oc1c(C(c2ccccn2)N2CCOCC2)ccc2cccnc12` (stereo not drawn), the inhibition was 43.7% (active).
Regarding `CCC(C)(C)NC(=O)C(c1ccc(OC)cc1)N(C(=O)CCC(=O)Nc1cc(C)on1)c1ccc(OC)cc1OC` (stereo not drawn), the inhibition is 6.97% (inactive).
For the compound `O=S(=O)(/C=C/c1ccccc1)N1CCNCC1`, the inhibition was 7.28% (inactive).
Consider `CC(=O)c1cccc(OCC(=O)OCC(=O)Nc2cc(S(=O)(=O)N3CCCCC3)ccc2C)c1`, for which the inhibition was 1.6% (inactive).
On to `CCC1=[N+]([O-])C(C)(/C(C)=N\O)N(O)C1(C)C` (stereo not drawn), for which the inhibition is 9.85% (inactive).
As for `COC(=O)CN1C(=O)[C@H]2[C@@H](/C=C/c3ccccc3)N3C(=O)CN(Cc4ccccc4)C(=O)[C@@]3(Cc3ccccc3)[C@H]2C1=O`, the figure is 8.2% (inactive); as for `C/C=C/c1ccc(OCCCCN2CCC(C)CC2)c(OC)c1`, 15.8% (inactive); as for `CCCCn1c(N)c(N(CCC(C)C)C(=O)COC(=O)c2ccc(CC)cc2)c(=O)[nH]c1=O`, 9.31% (inactive).
Take `Fc1cccc2ncnc(OCc3ccccc3)c12`: the inhibition is 5.91% (inactive).
Consider `CCn1nccc1C(=O)Nc1ccc(S(=O)(=O)NC23CC4CC(CC(C4)C2)C3)cc1`, for which the inhibition is 26.7% (inactive).
As for `CCCCCCCC(=O)NC(Nc1ccccc1OC)C(Cl)(Cl)Cl` (stereo not drawn), the inhibition is -1.41% (inactive).
With `CCOc1cc(C(=O)Nc2ncccn2)cc(OCC)c1OCC` the figure was 8.23% (inactive); with `C#C[C@]1(O)CC[C@H]2[C@@H]3CCC4=CC(=O)CC[C@@H]4[C@H]3CC[C@@]21CC`, 12.4% (inactive); with `CC(C)c1nccn1S(=O)(=O)c1cc([N+](=O)[O-])ccc1Cl`, 43.6% (active).
For the compound `COC(=O)c1ccc(CNC(=O)C2CCC(=O)N(Cc3cccc(F)c3)C2)cc1` (stereo not drawn), the inhibition is -22.8% (inactive).
As for `COc1cc([N+](=O)[O-])ccc1NC(=O)CN1CCCC1`, the figure is 6.08% (inactive); as for `Cc1ccc(C)c(N2CCN(S(=O)(=O)c3ccc4c(c3)oc(=O)n4C)CC2)c1`, 27.4% (inactive); as for `COc1ccc(-c2cc3ncccc3cn2)cc1`, 8.87% (inactive).
With `Cc1nn(-c2ccccc2)c(Cl)c1/C=C/C(=O)c1ccc(O)cc1` the figure was 0.354% (inactive).
As for `CCOC(=O)c1ccccc1N1C(=O)C2Sc3[nH]c(=O)sc3C(/C=C/c3ccccc3)C2C1=O` (stereo not drawn), the figure is 40.6% (active).
In the case of `Cc1cccc(N=Nc2c(O)[nH]c3ccc(F)cc23)c1`, the inhibition was 43.6% (active).
In the case of `Cc1cc(NC(=O)CSc2nc(C(C)C)nc3sc4c(c23)CCC(C)C4)no1` (stereo not drawn), the inhibition is 4.7% (inactive).
Turning to `O=C(NC1(C(F)(F)F)NC(=O)N(C2CCCCC2)C1=O)c1ccco1` (stereo not drawn), the inhibition was 9.83% (inactive).
Take `CCC(=O)N1CCc2cc(S(=O)(=O)NC(C(=O)N3CCc4ccccc4C3)C(C)C)ccc21` (stereo not drawn): the inhibition was 40.2% (active).
With `O=C(CCc1ccccc1)NNC(=O)COc1ccc(Cl)cc1`, the inhibition was 0.762% (inactive).
On to `CN(CC(=O)O)C(=O)c1ccccc1`, for which the inhibition was -0.243% (inactive).
Turning to `CCCCCCCCn1c2c(c(=N)c3c1CCC3)CCCC2`, the inhibition was 49.1% (active).
With `CC(C)NC(=O)C(=O)NCCN1CCN(S(=O)(=O)c2ccc(Cl)cc2)CC1` the figure was 2.58% (inactive); with `COC(=O)C1=C(C)N=C2SC(C)C(=O)N2C1/C=C/c1ccccc1` (stereo not drawn), 19% (inactive); with `COc1ccc(C2Nc3ccccc3C(=O)N2c2ccc(Cl)cc2)cc1Cn1cc([N+](=O)[O-])cn1` (stereo not drawn), 28% (inactive).
As for `COc1ccc2nc(NC(=O)NC3CCCCC3)sc2c1`, the figure is 21.2% (inactive).
As for `Cc1cc(C)cc(C(=O)NC(=S)Nc2ccc3[nH]c(=O)[nH]c3c2)c1`, the inhibition was 12.4% (inactive).
Regarding `NS(=O)(=O)c1ccc(CCNC(=S)Nc2ccc(S(N)(=O)=O)cc2)cc1`, the inhibition is 8.83% (inactive).
Take `CCOc1ccc(NS(=O)(=O)c2cc(C)c(C)cc2C)cc1`: the inhibition was 1.28% (inactive).
As for `CCc1ccc(-c2cc(C(=O)NCc3ccco3)c3ccccc3n2)s1`, the figure is 45.4% (active); as for `O=C(O)CC12CC3CC(C1)CC(n1ncc(NCc4ccc(F)cc4)c(Cl)c1=O)(C3)C2`, 0.72% (inactive); as for `CCCN(C(=O)CSc1nnnn1C)c1c(N)n(Cc2ccccc2)c(=O)[nH]c1=O`, -2.11% (inactive).
With `O=C(CSc1ncn[nH]1)Nc1ccc(Br)cc1Br` the figure was -12.6% (inactive); with `CC(=O)Nc1ccc(C(=O)NNC(=O)CCCCC(=O)NNC(=O)c2ccc(NC(C)=O)cc2)cc1`, 10.6% (inactive).
As for `CCOC(=O)COn1c(=O)c(-c2ccc(OCC)cc2)[n+]([O-])c2ccccc21`, the inhibition is 31.6% (inactive).
As for `COc1nc(NCc2ccc(Cl)cc2)nc(OC)n1`, the figure is 6.89% (inactive).
